Bioassay records: PubChem, National Center for Advancing Translational Sciences (NCATS)
DT40 TDP1 CPT = qHTS for Inhibitors of human tyrosyl-DNA phosphodiesterase 1 (TDP1): qHTS in cells in presence of CPT. AID 686979, 2013. Potency, µM (highest dose often 46.2 µM), inactives show top-dose activity change, negative = growth inhibition, hits mostly inhibitors. chicken DT40 Tdp1-/-;hTDP1 cells + 20 nM CPT, ATP luminescence, 48 h. 420,000 compounds, 12% hits; note: potency is the fitted concentration of half-maximal effect; nearly all actives have a fitted effect of over 55% in size
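Chicken DT40 Tdp1-/- cells complemented with human TDP1, 400 cells/well, exposed to compounds plus 20 nM camptothecin for at least 48 h at 37 C; viability read as ATP content by CellTiter-Glo luminescence.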
CtBP-E1A blk = qHTS Assay for Inhibitors of the CtBP/E1A Interaction; AlphaScreen GST-E1A/His-CtBP binding, 1536-well; stronger effect = lower value; activity change, % (test concentration not listed); 340,000 compounds, 0.49% hits; AID 651724, 2012; in the data active = activity change below about -65%; inconclusive = mostly about -30% to -63%
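Protein mix (5X: 125 nM each GST-E1A, His-CtBP) was incubated with pinned compound 2 h at 37 deg C in dark, in 50 mM Tris pH 8.0 buffer with 300 mM NaCl. Glutathione donor and nickel acceptor beads followed; AlphaScreen signal read after 1 h.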
Six1-Eya2 inh = qHTS Assay for Inhibitors of the Six1/Eya2 Interaction. activity change, % (no concentration beside the values). 360,000 compounds, 0.56% hits. Homeobox protein SIX1 (Homo sapiens) + Protein phosphatase EYA2 (Homo sapiens), …. AlphaScreen GST-Six1/His-Eya2 binding, biochemical; stronger effect = lower value; in the data active = activity change below about -65%; inconclusive = mostly about -30% to -63%
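GST-Six1 + His-Eya2 (5X stock: 250/500 nM); Tris pH 8.0, 300 mM NaCl, 0.05% BSA, 0.02% Tween 20; GSH donor/Ni acceptor beads; 1 h 37 °C dark; AlphaScreen readout.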
DT40 TDP1 no CPT = qHTS for Inhibitors of human tyrosyl-DNA phosphodiesterase 1 (TDP1): qHTS in cells in absence of CPT; AID 686978, 2013; DT40 Tdp1-/- hTDP1 cells, no CPT, ATP luminescence, 48 h; Potency, µM (highest dose often 46.2 µM), without a hit: at the highest dose activity change, negative = growth inhibition, most hits filed as inhibitors; 420,000 compounds, 15% hits; note: potency is the fitted concentration of half-maximal effect; nearly all actives have a fitted effect of over 55% in size
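Stably hTDP1-transfected Tdp1-null chicken DT40 cells were treated with library compounds minus camptothecin and grown for at least 48 hr at 37 °C, after which cellular ATP was quantified by luminescence.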
TDP1 inh = qHTS Assay for Inhibitors of Tyrosyl-DNA Phosphodiesterase (TDP1); Tyrosyl-DNA phosphodiesterase 1 (Homo sapiens), Q9NUW8; AID 485290, 2010; 350,000 compounds, 0.28% hits; recombinant TDP1, AlphaScreen DNA substrate cleavage; Potency, µM (highest dose often 130 µM), for the others: at the top dose activity change, negative = inhibition, usual class: inhibitors; note: potency is the fitted concentration of half-maximal effect; nearly all actives have a fitted effect of over 40% in size
Target sequence (Q9NUW8 whole entry, looked up): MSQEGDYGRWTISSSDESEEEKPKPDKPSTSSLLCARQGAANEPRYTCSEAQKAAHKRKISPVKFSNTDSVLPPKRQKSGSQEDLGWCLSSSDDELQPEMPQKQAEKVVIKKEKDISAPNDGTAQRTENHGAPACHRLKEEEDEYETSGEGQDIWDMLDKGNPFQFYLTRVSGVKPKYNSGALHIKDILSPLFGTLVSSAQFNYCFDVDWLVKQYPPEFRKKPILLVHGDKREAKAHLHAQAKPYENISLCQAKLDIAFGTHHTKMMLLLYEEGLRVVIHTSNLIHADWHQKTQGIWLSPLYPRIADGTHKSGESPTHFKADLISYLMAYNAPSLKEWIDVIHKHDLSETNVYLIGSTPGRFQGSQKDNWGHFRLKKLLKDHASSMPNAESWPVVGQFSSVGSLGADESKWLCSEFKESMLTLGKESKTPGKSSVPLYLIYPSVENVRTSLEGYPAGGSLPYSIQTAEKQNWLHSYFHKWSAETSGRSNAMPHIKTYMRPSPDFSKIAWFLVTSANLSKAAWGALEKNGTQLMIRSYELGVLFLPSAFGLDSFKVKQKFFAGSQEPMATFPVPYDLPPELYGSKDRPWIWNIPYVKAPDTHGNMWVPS
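Signal: AlphaScreen proximity between streptavidin donor and anti-FITC acceptor beads on intact substrate. Reaction: Tdp1 1 nM, substrate 15 nM final, 5 min RT after 15 min compound preincubation.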
IL-1B inflam inh = qHTS for Inhibitors of Inflammasome Signaling: IL-1-beta AlphaLISA Primary Screen; THP-1 LPS/ATP IL-1B secretion, AlphaLISA, 16 h; stronger effect = lower value; activity change, % at 57.5 µM; 360,000 compounds, 4.7% hits; AID 743279, 2014; in the data active = activity change below about -50%; inconclusive = mostly about -30% to -49%
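Secreted IL-1B measured by AlphaLISA bead assay after 16 h compound exposure of THP-1 cells; compounds (final up to 57.5 uM) added 1 h before LPS (250 ng/mL) and ATP (1.25 mM) stimulation; lower signal means less secretion.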
Starred values were filed as active, the others as inactive; ? = inconclusive; nt = no result shown. Rows were chosen to be rich in hits. Some 18% of all compounds tested hit in one or more screens of this group. Unless noted, calls come from the whole dose curve; as a rule, active = well fitted curve in the direction sought with a large enough effect; inconclusive = small, poorly fitted or top-dose-only effect, or another doubt; inactive = no such curve, though single readings can be large; an effect the other way counts as inactive or inconclusive. % is set by controls: 0 for no effect and ±100 for the full control effect.

SMILES	DT40 TDP1 CPT	CtBP-E1A blk	Six1-Eya2 inh	DT40 TDP1 no CPT	TDP1 inh	IL-1B inflam inh
CC1(C)C(=O)N(c2ccccc2F)C(=O)c2ccccc21	-3%	3	1	-20%	-17%	21
N#Cc1ccccc1NC(=O)C1SC(=Nc2ccccc2)C(C(=O)Nc2ccc(Cl)cc2)=C1N (stereo not drawn)	16µM*	0	-21	21µM*	-4%	-84*
Cc1cccc(Nc2c(-c3ccc(O)cc3)nc3ncccn23)c1	?	nt	-4	?	5%	-4
COC(=O)COc1ccc(C(=O)Cn2c(NCCCO)nc3ccccc32)cc1	-4%	-1	1	-7%	nt	-93*
O=S(=O)(c1ccc(=S)[nH]c1)N1CCN(Cc2ccccc2)CC1	?	5	12	?	1%	0
O=C(C[n+]1csc2ccccc21)c1ccc(I)cc1	?	nt	nt	11µM*	nt	nt
COC(=O)[C@]12CCCCC=C1N(CCc1ccc(OC)c(OC)c1)C(=O)[C@H](CC(=O)NCc1cccs1)C2	21µM*	-4	-7	16µM*	nt	-29
Cc1ncc(CO)c2c1Oc1nc(-c3ccccc3)nc(SCC(=O)N3CCOCC3)c1C2	18µM*	-22	-6	10µM*	5%	-11
CCn1c(=O)cc(OCC(=O)N2CCN(c3ccc(F)cc3)CC2)c2ccccc21	23µM*	2	0	15µM*	6%	0
Cc1nc(N)nc(N)c1Oc1ccc(Cl)cc1	9.2µM*	-2	0	?	nt	19
COc1ccccc1CNC(=O)C12CC3CC(CC(C3)C1)C2	?	10	5	?	nt	12
COC(=O)C(C)Sc1nc2c(c(=O)[nH]c(=O)n2C)n1CCCc1ccccc1 (stereo not drawn)	10%	-3	1	12%	2%	-4
Cc1ccccc1NS(=O)(=O)c1cccc2nonc12	-24%	5	14	3%	-15%	2
CCN1C(=O)[C@@H]2[C@@H](c3ccc(SC4CCCCC4)c(OC)c3)N3CCCC[C@@]3(C(=O)OC)[C@@H]2C1=O	21µM*	10	3	?	1%	?
CCOC(=O)c1ccc(N2C(=O)c3n[nH]c(-c4cccs4)c3C2c2ccc(O)c(OC)c2)cc1 (stereo not drawn)	?	nt	nt	21µM*	2%	nt
O=C(Nc1ccccc1N1CCN(c2ccccc2)CC1)C1CCCCC1	-3%	16	-1	-17%	-2%	8
CCOC(=O)/C(=C\c1cn(C)c2ccccc12)[N+](=O)[O-]	?	-4	-8	?	0%	-85*
